Laboratory results reported in PubChem BioAssay (NCI).
The panel holds about 83,000 compounds, 20% with a hit somewhere; the sample as a whole holds those more often.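 Percent growth is the endpoint: 0 to 100 indicates growth inhibition (40 means 60% inhibition), 0 means no net growth, and negative values indicate cell death.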 A number with no mark means an inactive call. The source made the active and inactive calls. Rule for the calls: active = growth percent below 10; inactive = the rest.

Experiments:
Assay in all cases: NCI-60 one-dose screen, 48 h (100 = growth as untreated, 0 = no growth, -100 = all killed)
Conditions in all cases: 10 µM unless noted
SK-MEL-2 melanoma = test system: SK-MEL-2 melanoma
EKVX NSCLC = test system: EKVX NSCLC
SN12C renal = test system: SN12C renal
UO-31 renal = test system: UO-31 renal
TK-10 renal = test system: TK-10 renal
ACHN renal = test system: ACHN renal
CAKI-1 renal = test system: CAKI-1 renal
A498 renal = test system: A498 renal
CCRF-CEM leukemia = test system: CCRF-CEM leukemia
MOLT-4 leukemia = test system: MOLT-4 leukemia
SR leukemia = test system: SR leukemia
RPMI-8226 leukemia = test system: RPMI-8226 leukemia
OVCAR-8 ovarian = test system: OVCAR-8 ovarian
OVCAR-4 ovarian = test system: OVCAR-4 ovarian
HS 578T breast = test system: HS 578T breast
NCI/ADR-RES ovarian = test system: NCI/ADR-RES ovarian
OVCAR-5 ovarian = test system: OVCAR-5 ovarian
SK-OV-3 ovarian = test system: SK-OV-3 ovarian
IGROV1 ovarian = test system: IGROV1 ovarian
OVCAR-3 ovarian = test system: OVCAR-3 ovarian

SMILES | growth (SK-MEL-2 melanoma) | growth (EKVX NSCLC) | growth (SN12C renal) | growth (UO-31 renal) | growth (TK-10 renal) | growth (ACHN renal) | growth (CAKI-1 renal) | growth (A498 renal) | growth (CCRF-CEM leukemia) | growth (MOLT-4 leukemia) | growth (SR leukemia) | growth (RPMI-8226 leukemia) | growth (OVCAR-8 ovarian) | growth (OVCAR-4 ovarian) | growth (HS 578T breast) | growth (NCI/ADR-RES ovarian) | growth (OVCAR-5 ovarian) | growth (SK-OV-3 ovarian) | growth (IGROV1 ovarian) | growth (OVCAR-3 ovarian)
CN1CCN(Cc2ccc(NC(=O)c3cncc(C#Cc4cnc(N)c5ncccc45)c3)cc2C(F)(F)F)CC1 | -77.3% (active) | 33.3% | -33.2% (active) | -92.3% (active) | -63.8% (active) | -75.6% (active) | -23.9% (active) | -27% (active) | 19.3% | 14.5% | 12.4% | 19.5% | -29% (active) | -21.9% (active) | -30.3% (active) | -55.3% (active) |  |  |  | 
COc1ccc(-c2n[nH]c(=O)c3nc(NC(=S)Nc4ccc(Oc5ccccc5)cc4)sc23)cc1 | 98.6% | 106% | 100% | 77.1% | 92.8% | 105% | 87.3% |  | 81.2% | 96.9% | 81.6% | 82.8% | 86.5% | 95% | 97.7% | 108% | 104% | 94.9% | 104% | 105%
Nc1ncnc2c1N=C(c1ccc3c(c1)OCO3)CC(c1cccc(Nc3ccnc4cc(C(F)(F)F)ccc34)c1)N2 (stereo unspecified) | 88% | 89.5% | 75.5% | 76.9% | 99% | 98.3% | 78.4% |  | 64.8% | 93.5% | 23.3% | 5.05% (active) | 67.7% | 89.2% | 85.8% | 88.3% | 108% | 80.2% | 84.2% | 95.1%
N#Cc1cccc(C2C3=C(COC3=O)N(CCO)c3cc4c(cc32)CCC4)c1 (stereo unspecified) | 24.5% | 41.4% | 34.3% | 39% | 54.2% | 26% | 34.7% |  | 7.42% (active) | 13.5% | 14.8% | 19.3% | 5.25% (active) | 56.4% | 28.2% | 2.04% (active) | 43.5% | 32.1% | 22.5% | -10.5% (active)
Cc1c2cccnc2c(C)c2c1c1cc(CO)ccc1n2C | 29.9% | 20.3% | 14.7% | 17.9% | 26.7% | 13.9% | 7.09% (active) |  | 29.9% | 22.9% | 14.3% | 23.1% | 28.6% | 33.3% | 47.6% | 24.2% | 2.92% (active) | 43.1% | 4.27% (active) | 25.2%
CCOC(=O)c1nn(CC(O)c2ccccc2)c(NC(=O)Nc2cccc(F)c2)c1C (stereo unspecified) | 95% | 101% | 87.5% | 90.1% | 105% | 107% | 101% |  | 96.7% | 99.2% | 95.3% | 96.6% | 91.4% | 94.8% | 94.5% |  | 107% |  | 109% | 102%
COc1ccc(/C=C2\CN(C(=O)C(Cl)Cl)C/C(=C\c3ccc(OC)cc3)C2=O)cc1 | 68.6% | 14.5% | -38.9% (active) | -97.8% (active) | 20.4% | -58.3% (active) | -18.9% (active) | -73.1% (active) | 9.77% (active) | 5.42% (active) | 1.01% (active) | -14.3% (active) | 19% | 3.73% (active) | 17.8% | 11.6% |  | 41.6% |  | -75.3% (active)
Nc1c(C(=O)Nc2cccc(Cl)c2)sc2nc3c(cc12)CCCC3 | 86.6% | 94.8% | 97.6% | 90.3% | 85.1% | 94.4% | 91.3% |  | 87.1% | 84.8% | 53.9% | 93.6% | 93% | 90.9% | 97.7% | 101% | 93.4% | 96.2% | 106% | 103%
CCN1C(=O)N(CC)C2C1NC(=S)N2/N=C/c1ccc(C(F)(F)F)cc1 (stereo unspecified) | 87.9% | 81.6% | 82.4% | 62.3% | 95% | 79% | 37% |  | 80.2% | 70.5% | 28.4% | 76.8% | 86.8% | 72.7% | 66.2% | 69.5% | 81.3% | 79% | 60.6% | 64.8%
CCN(CC)CCN1C(=O)c2c(c(C)c3c(oc4ccc(OC)cc43)c2C)C1=O | 115% | 101% | 92.6% | 17.5% | 94.3% | 9.28% (active) | 95.8% |  | 90.2% | 96.2% | 110% | 92.5% | 79.9% | 103% | 101% | 82.6% | 88.9% | 111% | 87.2% | 115%
O=C(/C=C(O)/C=C/c1cccc2[nH]ccc12)/C=C/c1cccc2[nH]ccc12 | 85.9% | 97.8% | 82.5% | 52% | 83.9% | 84.4% | 74.6% | 112% | 65.4% | 59.2% | 10.3% | 2.9% (active) | 72.6% | 91.7% | 91% | 87.6% |  | 85.6% |  | 103%
O=C(Cc1ccc(/C=C/C(=O)c2ncc[nH]2)cc1)Nc1cc(C(F)(F)F)cc(C(F)(F)F)c1 | 110% | 108% | 94.9% | 62.9% | 115% | 105% | 78.5% |  | 92.9% | 67.7% | 41.1% | -18% (active) | 87.1% | 100% | 87.6% | 102% | 103% | 105% | 84.4% | 59.3%
CCN(CC)Cc1cc(Nc2ccnc3cc(Cl)ccc23)ccc1O | 111% | 68.5% | 81.9% | 87.1% | 108% | 100% | 88.3% |  | 88.8% | 100% | 82.7% | 93.3% | 100% | 94.4% | 91.6% | 93.9% | 97.7% | 116% | 88.4% | 88.5%
CC/C=C\CCC/C=C1/C(=O)C=C[C@@H]1C/C=C\CCCC(=O)OC | 87.3% | 99.3% | 11.6% | 69.8% | 100% | 42.9% | 54.1% |  | 3.2% (active) | 3.52% (active) | 2.36% (active) | 1.41% (active) | 14.2% | 76.6% | 37.2% | 25.9% | 73.5% | 119% | 84.2% | 26.7%
Fc1ccc(Cn2cc(CSc3nc4ccccc4o3)nn2)cc1 | 99.1% | 108% | 96.5% | 83.6% | 95.7% | 102% | 91.3% |  | 100% | 92.7% | 103% | 105% | 102% | 98.9% | 105% | 109% | 100% | 91.3% | 98.8% | 98.5%
COc1ccc(C[n+]2c3ccccc3n3c4ccc(N)cc4ccc32)c(OC)c1OC | 44% | 49.3% | 6.42% (active) | 88.7% |  | 101% | 96.6% | 81.3% | 40.4% | 67.9% | 41.2% | 15.1% | 46.8% | 55.5% | 43.5% | 103% | 99.6% |  | 73.9% | 50.9%
